# Experimental data taken from the supplement of paper PMC8728848.
# The full list was thinned out, with the strongest signals kept by preference.
# B1: PVL (Psathyrella velutina), Q309D1_9AGAR (protein)
# chain: MSVVVISQALPVPTRIPGVADLVGFGNGGVYIIRNSLLIQVVKVINNFGYDAGGWRVEKHVRLLADTTGDNQPDVVGFGENGVWISTNNGNNTFVDPPKMVLANFAYAAGGWRVEKHIRFMADLRKTGRADIVGFGDGGIYISRNNGGGQFAPAQLALNNFGYAQGWRLDRHLRFLADVTGDGLLDVVGFGENQVYIARNSGNGTFQPAQAVVNNFCIGAGGWTISAHPRVVADLTGDRKADILGFGVAGVYTSLNNGNGTFGAVNLVLKDFGVNSGWRVEKHVRCVSSLTNKKVGDIIGFGDAGVYVALNNGNGTFGPVKRVIDNFGYNQGWRVDKHPRFVVDLTGDGCADIVGFGENSVWACMNKGDGTFGPIMKLIDDMTVSKGWTLQKTVRYAANLYL
# Legend:
# Test in all cases: glycan array binding signal (z-score within array); higher = stronger binding
# Details in all cases: glycan notation: IUPAC condensed, linker removed
# Fuc(a1-2)Gal(b1-3)GlcNAc = molecular target: Fuc(a1-2)Gal(b1-3)GlcNAc
# In short: (§1)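 Glycan array data were curated from 3228 arrays in the Consortium for Functional Glycomics database and kept only where the protein sequence was available. Glycan names were converted to IUPAC-condensed notation, and columns mapping to the same glycan were averaged. The binding signal is a within-array Z-score, averaged across arrays of the same protein sequence at different concentrations or buffers and across linkers. Negative Z-scores can be read as non-binding.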
# [1] = molecular target: Fuc(a1-2)Gal(b1-3)GlcNAc(b1-2)Man(a1-3)[Fuc(a1-2)Gal(b1-3)GlcNAc(b1-2)Man(a1-6)]Man(b1-4)GlcNAc(b1-4)[Fuc(a1-6)]GlcNAc
# In short: as §1
# [2] = molecular target: Fuc(a1-2)Gal(b1-4)GlcNAc(b1-2)Man
# In short: as §1
# [3] = molecular target: Fuc(a1-2)Gal(b1-4)[Fuc(a1-3)]GlcNAc
# In short: as §1
# [4] = molecular target: Fuc(a1-2)[Gal(a1-3)]Gal(b1-4)GlcNAc(b1-2)Man
# In short: as §1
# [5] = molecular target: Fuc(a1-2)[GalNAc(a1-4)]Gal(b1-4)GlcNAc
# In short: as §1
# [6] = molecular target: Gal(a1-3)Gal(b1-4)[Fuc(a1-3)]GlcNAc
# In short: as §1
# [7] = molecular target: Gal(b1-3)GlcNAc(b1-2)[Gal(b1-3)GlcNAc(b1-6)]Man(a1-6)[Gal(b1-3)GlcNAc(b1-2)Man(a1-3)]Man(b1-4)GlcNAc(b1-4)GlcNAc
# In short: as §1
# [8] = molecular target: Gal(b1-3)GlcNAc(b1-3)Gal(b1-4)Glc
# In short: as §1
# [9] = molecular target: Gal(b1-3)GlcNAc(b1-3)GalNAc
# In short: as §1
# [10] = molecular target: Gal(b1-3)GlcNAc(b1-6)GalNAc
# In short: as §1
# [11] = molecular target: Gal(b1-3)[Neu5Ac(b2-6)]GalNAc
# In short: as §1
# [12] = molecular target: Gal(b1-4)GlcNAc(b1-2)Man(a1-3)[Gal(b1-4)GlcNAc(b1-2)Man(a1-6)]Man(b1-4)GlcNAc(b1-4)GlcNAc
# In short: as §1
# [13] = molecular target: Gal(b1-4)GlcNAc(b1-2)Man(a1-3)[Gal(b1-4)GlcNAc(b1-2)Man(a1-6)]Man(b1-4)GlcNAc(b1-4)[Fuc(a1-6)]GlcNAc
# In short: as §1
# [14] = molecular target: Gal(b1-4)GlcNAc(b1-2)Man(a1-3)[GlcNAc(b1-2)Man(a1-6)]Man(b1-4)GlcNAc(b1-4)GlcNAc
# In short: as §1
# [15] = molecular target: Gal(b1-4)GlcNAc(b1-2)Man(a1-3)[GlcNAc(b1-4)][Gal(b1-4)GlcNAc(b1-2)Man(a1-6)]Man(b1-4)GlcNAc(b1-4)GlcNAc
# In short: as §1
# [16] = molecular target: Gal(b1-4)GlcNAc(b1-2)Man(a1-6)[GlcNAc(b1-2)Man(a1-3)]Man(b1-4)GlcNAc(b1-4)GlcNAc
# In short: as §1
# [17] = molecular target: Gal(b1-4)GlcNAc(b1-3)Gal(b1-4)GlcNAc(b1-3)Gal(b1-4)GlcNAc(b1-3)Gal(b1-4)GlcNAc(b1-2)Man(a1-3)[Gal(b1-4)GlcNAc(b1-3)Gal(b1-4)GlcNAc(b1-3)Gal(b1-4)GlcNAc(b1-3)Gal(b1-4)GlcNAc(b1-2)Man(a1-6)]Man(b1-4)GlcNAc(b1-4)GlcNAc
# In short: as §1
# Gal(b1-6)Gal = molecular target: Gal(b1-6)Gal
# In short: as §1
# [18] = molecular target: Gal3S(b1-4)[Fuc(a1-3)]GlcNAc6S
# In short: as §1
# GalNAc(b1-3)Gal = molecular target: GalNAc(b1-3)Gal
# In short: as §1
# GalNAc3S(b1-4)GlcNAc3S = molecular target: GalNAc3S(b1-4)GlcNAc3S
# In short: as §1
# [19] = molecular target: GlcNAc(a1-4)Gal(b1-4)GlcNAc(b1-3)Gal(b1-4)GlcNAc(b1-3)Gal(b1-4)GlcNAc
# In short: as §1
# [20] = molecular target: GlcNAc(b1-2)Man(a1-3)[GlcNAc(b1-2)Man(a1-6)]Man(b1-4)GlcNAc(b1-4)[Fuc(a1-6)]GlcNAc
# In short: as §1
binder,measurement,setting,value
B1,glycan array binding signal (z-score),Fuc(a1-2)Gal(b1-3)GlcNAc,-0.372
same,glycan array binding signal (z-score),[1],-0.362
same,glycan array binding signal (z-score),[2],-0.366
same,glycan array binding signal (z-score),[3],-0.367
same,glycan array binding signal (z-score),[4],-0.372
same,glycan array binding signal (z-score),[5],-0.335
same,glycan array binding signal (z-score),[6],-0.368
same,glycan array binding signal (z-score),[7],-0.349
same,glycan array binding signal (z-score),[8],-0.359
same,glycan array binding signal (z-score),[9],-0.36
same,glycan array binding signal (z-score),[10],-0.364
same,glycan array binding signal (z-score),[11],-0.366
same,glycan array binding signal (z-score),[12],-0.369
same,glycan array binding signal (z-score),[13],-0.555
same,glycan array binding signal (z-score),[14],0.543
same,glycan array binding signal (z-score),[15],-0.369
same,glycan array binding signal (z-score),[16],0.45
same,glycan array binding signal (z-score),[17],0.956
same,glycan array binding signal (z-score),Gal(b1-6)Gal,-0.37
same,glycan array binding signal (z-score),[18],-0.344
same,glycan array binding signal (z-score),GalNAc(b1-3)Gal,-0.243
same,glycan array binding signal (z-score),GalNAc3S(b1-4)GlcNAc3S,-0.369
same,glycan array binding signal (z-score),[19],4.19
same,glycan array binding signal (z-score),[20],0.519
